In PubChem BioAssay one finds z-score and composite z-score data, which are given here for 13 molecules.

Molecules are shown by their SMILES. Active and inactive are the calls of the source.

Experiment [1] in a line: optical density shifts of acrAB sulA E. coli – strain DRC41, OD650, 48 h, E. coli filamentation inducer project, primary screen (AID 1152).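 Further: E. coli MC1000 strain DRC41 lacking acrAB efflux pump and sulA.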 The settings on record: higher = more signal, called active from +8 up or from −8 down.
Experiment [2] can be described thus: probe aLefty1 binding on compound microarray – biochemical, small-molecule microarray, 635/667 nm fluorescence, primary screen (AID 1153).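 Further: score merges spot fluorescence with signal-to-noise ratio from the scanned slide images.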 The settings on record: higher = more signal.
Experiment [3] in a line: plasmodial surface anion channel blockers, osmotic lysis – cell-based, P. falciparum Indochina, OD700, 1 h, primary screen (AID 1154). The settings on record: P. falciparum Indochina infected RBC osmotic lysis, higher = more signal, called active from +8 up or from −8 down.
The nature of experiment [4]: plasmodial surface anion channel blockers, osmotic lysis – cell-based, P. falciparum Indochina, OD700, 2 h, primary screen (AID 1155).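 Further: lysis reports solute entry through the parasite surface anion channel PSAC.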 The settings on record: P. falciparum Indochina infected erythrocytes, higher = more signal, called active from +8 up or from −8 down.
The nature of experiment [5]: changes in parasitized red cell lysis, either direction – P. falciparum Indochina, OD700, 3 h, PSAC antagonist project, primary screen (AID 1156). The settings on record: P. falciparum-infected erythrocytes, osmotic lysis, higher = more signal, called active from +8 up or from −8 down.
Experiment [6] is described as follows: plasmodial surface anion channel blockers, osmotic lysis – cell-based, P. falciparum Indochina, OD700, 18 h, primary screen (AID 1157). Conditions: P. falciparum Indochina infected erythrocytes, osmotic lysis OD700, 18 h; higher = more signal, called active from +8 up or from −8 down.
Experiment [7] can be described thus: S6 kinase pathway phospho-S6 level changes – cell-based, A549, cytoblot, luminescence, serum-stimulated, primary screen (AID 1158).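 Further: serum-stimulated A549 lung adenocarcinoma cells; signal is phosphorylated S6 detected by cytoblot immunostaining with HRP secondary.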 The settings on record: 5 h, higher = more signal.
Experiment [8] deals with NADPH oxidase 2 (Homo sapiens) (UniProt P04839). The experiment in a line: compounds shifting NOX2 Amplex Red fluorescence – cell-based, HEK293-NOX2, PMA-stimulated, NOX inhibitor project, primary screen (AID 1159). Further: test concentration not given here. The settings on record: 45 min, higher = more signal, called active from +8 up or from −8 down.
Chain of NADPH oxidase 2 (Homo sapiens) (P04839 whole entry, looked up): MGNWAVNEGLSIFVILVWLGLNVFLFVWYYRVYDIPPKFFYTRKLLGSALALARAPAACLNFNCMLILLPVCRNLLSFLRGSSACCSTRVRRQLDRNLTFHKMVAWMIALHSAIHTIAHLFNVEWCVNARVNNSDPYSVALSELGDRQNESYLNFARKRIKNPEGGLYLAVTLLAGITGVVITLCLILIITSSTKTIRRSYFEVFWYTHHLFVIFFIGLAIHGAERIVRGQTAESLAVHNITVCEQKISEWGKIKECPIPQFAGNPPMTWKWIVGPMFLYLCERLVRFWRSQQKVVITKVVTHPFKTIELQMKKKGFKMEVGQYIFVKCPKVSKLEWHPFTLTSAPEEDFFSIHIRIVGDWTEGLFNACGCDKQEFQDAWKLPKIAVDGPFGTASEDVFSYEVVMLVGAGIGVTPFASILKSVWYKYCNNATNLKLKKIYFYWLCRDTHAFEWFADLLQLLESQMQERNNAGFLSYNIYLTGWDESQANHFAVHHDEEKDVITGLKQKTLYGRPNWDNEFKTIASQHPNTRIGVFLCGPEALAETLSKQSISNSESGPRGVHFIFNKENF
The target of experiment [9] is NADPH oxidase 4 (Homo sapiens) (UniProt Q9NPH5). Kind of experiment: compounds shifting NOX4 Amplex Red fluorescence – cell-based, HEK293-NOX4, tetracycline-induced, NOX inhibitor project, primary screen (AID 1160). The settings on record: HEK293-NOX4, Amplex Red H2O2 fluorescence, 45 min; higher = more signal, called active from +8 up or from −8 down.
Chain of NADPH oxidase 4 (Homo sapiens) (Q9NPH5 whole entry, looked up): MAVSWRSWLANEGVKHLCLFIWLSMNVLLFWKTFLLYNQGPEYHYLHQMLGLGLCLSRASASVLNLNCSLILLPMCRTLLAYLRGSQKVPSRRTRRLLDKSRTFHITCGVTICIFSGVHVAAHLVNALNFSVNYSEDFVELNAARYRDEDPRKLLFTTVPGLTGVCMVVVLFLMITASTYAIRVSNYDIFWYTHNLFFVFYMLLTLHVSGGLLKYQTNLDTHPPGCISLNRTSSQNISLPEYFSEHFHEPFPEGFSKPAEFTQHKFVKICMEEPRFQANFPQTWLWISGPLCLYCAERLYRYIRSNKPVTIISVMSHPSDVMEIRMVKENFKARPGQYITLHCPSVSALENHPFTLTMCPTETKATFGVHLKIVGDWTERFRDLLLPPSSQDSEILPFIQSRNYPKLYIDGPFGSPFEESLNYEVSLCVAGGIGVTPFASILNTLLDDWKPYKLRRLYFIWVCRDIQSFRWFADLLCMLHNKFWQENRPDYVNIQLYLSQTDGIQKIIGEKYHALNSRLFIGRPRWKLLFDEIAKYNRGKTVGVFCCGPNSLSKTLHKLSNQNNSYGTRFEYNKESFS
In experiment [10] the target is NADPH oxidase 5 (Homo sapiens) (UniProt Q96PH1). The experiment in a line: compounds shifting NOX5 Amplex Red fluorescence – cell-based, HEK293-NOX5, NOX inhibitor project, primary screen (AID 1161). Conditions: HEK293-NOX5, ionomycin, 45 min, higher = more signal.
Chain of NADPH oxidase 5 (Homo sapiens) (Q96PH1 whole entry, looked up): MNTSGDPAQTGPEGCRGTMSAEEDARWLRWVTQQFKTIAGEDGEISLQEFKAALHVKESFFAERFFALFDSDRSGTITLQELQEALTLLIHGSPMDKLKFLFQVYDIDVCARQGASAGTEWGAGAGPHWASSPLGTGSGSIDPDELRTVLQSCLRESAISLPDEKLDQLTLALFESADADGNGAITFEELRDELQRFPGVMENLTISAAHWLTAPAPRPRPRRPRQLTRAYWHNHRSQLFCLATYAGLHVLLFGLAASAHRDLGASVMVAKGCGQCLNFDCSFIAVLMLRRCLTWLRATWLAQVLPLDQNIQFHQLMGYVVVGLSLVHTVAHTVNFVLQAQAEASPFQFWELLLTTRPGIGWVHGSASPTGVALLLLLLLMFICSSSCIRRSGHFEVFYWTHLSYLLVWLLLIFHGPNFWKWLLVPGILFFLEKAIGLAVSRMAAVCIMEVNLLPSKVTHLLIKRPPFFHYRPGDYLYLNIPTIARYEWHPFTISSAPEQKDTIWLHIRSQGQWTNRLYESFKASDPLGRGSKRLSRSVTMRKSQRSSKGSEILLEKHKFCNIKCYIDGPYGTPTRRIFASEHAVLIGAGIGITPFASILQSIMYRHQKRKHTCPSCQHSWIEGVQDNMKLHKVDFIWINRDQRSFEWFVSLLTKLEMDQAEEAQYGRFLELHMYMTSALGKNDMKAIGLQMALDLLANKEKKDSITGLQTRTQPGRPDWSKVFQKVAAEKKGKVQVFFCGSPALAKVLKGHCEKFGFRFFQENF

For `O=C1O[C@H](c2ccccc2)[C@H](c2ccccc2)N2[C@H]1[C@@H](C(=O)O)[C@]1(C(=O)Nc3ccc(C#CCCO)cc31)[C@H]2c1ccc(O)cc1`, the z-score in [1] is 1.4 (inactive); in experiment [3], 1.43 (inactive); in experiment [4], 0.4 (inactive); in [5], 0.735 (inactive); in experiment [6], 0.531 (inactive); in [7], 0.282. Besides, the z-score is -0.185 (inactive) in experiment [8], -0.455 (inactive) in experiment [9] and 0.157 in experiment [10]. In experiment [2], this molecule yielded a composite z-score of 0.334.

Take `CN1C(=O)[C@]2(Cc3ccccc3)N=C(c3ccc(OCCCO)cc3)O[C@@H]2c2ccccc21`: the z-score in [1] was -0.105 (inactive); in [3], 33.7 (active); in experiment [4] it was 32.4 (active); in experiment [5] it was 2.34 (inactive); in experiment [6] it was 3.54 (inactive); in [7] it was 0.435. The z-score is -2.02 (inactive) in experiment [8], -0.608 (inactive) in experiment [9] and -1.93 in experiment [10]. Also, in [2], the composite z-score is -0.157.

Turning to `C=CCOC(=O)[C@H]1[C@@H]2C(=O)O[C@@H](c3ccccc3)[C@@H](c3ccccc3)N2[C@@H](c2ccc(OCCOC(=O)[C@@H]3C[C@@H]4C(=O)N[C@@H](CCCCN(C)C)C(=O)N4[C@@H]3c3ccc(O)cc3)cc2)[C@]12C(=O)Nc1ccc(I)cc12`, the z-score in experiment [1] is -0.785 (inactive); in experiment [3] it was -0.117 (inactive); in [4] it was 1.39 (inactive); in experiment [5], 5.33 (inactive); in experiment [6], 0.448 (inactive); in experiment [7], -0.724. Moreover, the values for the z-score in experiment [8], in [9] and in experiment [10] were 1.41 (inactive), 0.74 (inactive) and -0.496, respectively. The composite z-score in experiment [2] is -0.15.

Regarding `O=C1OCCC/C=C\[C@H]2OC34C=CCN(c5ccc6ccccc6c5)C(=O)[C@H]3N(CCCCCCO)C(=O)[C@@H]4C12` (stereo not given in full), the z-score is 1.63 (inactive) in experiment [1]; 3.35 (inactive) in experiment [3]; -0.781 (inactive) in experiment [4]; 0.562 (inactive) in experiment [5]; -1.46 (inactive) in experiment [6]; 1.4 in [7]. The z-score in experiment [8] is 1.52 (inactive); in [9] it was 0.341 (inactive); in [10], 2.26. The same molecule had a composite z-score in experiment [2] of 0.325.

As to `O=C1NC(=O)C2C1C=CC(C(O)c1ccccc1)N2Nc1ccc(Cl)cc1Cl` (stereo not given), the z-score was -1.87 (inactive) in [1]; 5.08 (inactive) in experiment [3]; -0.32 (inactive) in experiment [4]; -3.3 (inactive) in [5]; -1.8 (inactive) in experiment [6]; 0.726 in [7]. Moreover, the z-score in [8] is -0.169 (inactive); in [9], -4.94 (inactive); in [10] it was -2.51. In addition, the composite z-score in experiment [2] stood at 0.93.

With `CN(C)CCCC[C@@H]1NC(=O)[C@H]2C[C@@H](C(=O)NCCCCCNC(=O)CS)[C@@H](c3cccc(OCCO)c3)N2C1=O`, the z-score was -0.728 (inactive) in experiment [1]; 2.9 (inactive) in experiment [3]; 0.55 (inactive) in experiment [4]; -0.744 (inactive) in [5]; 0.203 (inactive) in experiment [6]; -0.534 in experiment [7]. Moreover, the figures for the z-score in experiment [8], in experiment [9] and in experiment [10] were 1.76 (inactive), 0.749 (inactive) and 1.13, respectively. Besides, the composite z-score in [2] was -0.0601.

Consider `CCCCCC1=C2CNC(CCC)(C(=O)OC)C=C2C(C)C1=O` (stereo not given), for which the z-score was -1.11 (inactive) in experiment [1]; 2.2 (inactive) in [3]; 0.0123 (inactive) in experiment [4]; 0.807 (inactive) in [5]; 0.493 (inactive) in [6]; -0.39 in experiment [7]. In addition, the z-score in experiment [8] was 0.0917 (inactive); in experiment [9], -1.52 (inactive); in experiment [10], -3.63. The molecule also had a composite z-score in experiment [2] of 0.358.

With `CCCC[C@@H]1C[C@H]1[C@@H](NC(=O)c1ccco1)c1ccc(C(=O)OC)cc1`, the z-score in experiment [1] is -2.59 (inactive); in experiment [3], 1.59 (inactive); in experiment [4], 0.501 (inactive); in experiment [5], 0.394 (inactive); in [6], 0.323 (inactive); in experiment [7] it was -0.0467. Also, the z-score was -1.55 (inactive) in experiment [8], -1.96 (inactive) in experiment [9] and 1.82 in experiment [10]. For the same molecule, in [2], the composite z-score is -0.214.

As for `CC(C)c1ccc(NN2C(C(O)c3cc(C(F)(F)F)cc(C(F)(F)F)c3)C=CC3C(=O)N(c4ccccc4)C(=O)C32)cc1` (stereo not given), the z-score in experiment [1] was -2.06 (inactive); in [3] it was 3.24 (inactive); in [4], 1.88 (inactive); in experiment [5], -1.37 (inactive); in experiment [6] it was 2.32 (inactive); in experiment [7], 0.122. Besides, the values for the z-score in experiment [8], in experiment [9] and in experiment [10] were -1.3 (inactive), -5.07 (inactive) and -4.2, respectively. In experiment [2], this molecule registered a composite z-score of -0.101.

`C=CCOC(=O)[C@H]1[C@@H]2C(=O)O[C@@H](c3ccccc3)[C@@H](c3ccccc3)N2[C@@H](c2ccc(OCCOC(=O)[C@H]3C[C@H]4C(=O)N5CCC[C@H]5C(=O)N4[C@H]3c3ccc(O)cc3)cc2)[C@]12C(=O)Nc1ccc(I)cc12`: the z-score in experiment [1] was 0.917 (inactive); in [3] it was 0.234 (inactive); in experiment [4] it was -0.588 (inactive); in experiment [5], -1.27 (inactive); in [6], -1.39 (inactive); in [7] it was 0.555. For the same molecule, the z-score is -1.32 (inactive) in experiment [8], -1.09 (inactive) in [9] and -0.351 in experiment [10]. This molecule gave a composite z-score in [2] of 1.99.

For `COc1ccc(CCNC(=O)[C@@]2(Sc3ccc(C)cc3)CC(=O)N(C3CCCCC3)[C@@H]2c2ccc(CO)cc2I)cc1`, the z-score in [1] is -0.0948 (inactive); in [3] it was 2.91 (inactive); in experiment [4], 0.547 (inactive); in [5], -0.325 (inactive); in experiment [6], 0.252 (inactive); in experiment [7], -0.012. The z-score in experiment [8] was 0.573 (inactive); in experiment [9] it was 0.672 (inactive); in experiment [10] it was 2.1. This molecule also had a composite z-score in [2] of 0.0889.

On to `Cc1ccc(S[C@]2(C(=O)NCC(C)C)CC(=O)N(Cc3cc(C(F)(F)F)cc(C(F)(F)F)c3)[C@@H]2c2ccc(CO)cc2I)cc1`, for which the z-score in [1] is -0.336 (inactive); in experiment [3], 2.53 (inactive); in experiment [4], -0.449 (inactive); in experiment [5] it was 0.767 (inactive); in experiment [6] it was 0.278 (inactive); in experiment [7], -0.301. In addition, the results for the z-score in experiment [8], in experiment [9] and in [10] were 2.07 (inactive), -1.39 (inactive) and -0.95, respectively. Besides, in experiment [2], the composite z-score is 0.12.

In the case of `CCCCC=C[C@@H](NC(=O)Oc1cccc(C(F)(F)F)c1)c1ccccc1`, the z-score is -2.63 (inactive) in experiment [1]; 2.41 (inactive) in experiment [3]; 0.278 (inactive) in experiment [4]; 0.247 (inactive) in experiment [5]; -1.17 (inactive) in [6]; 1.31 in experiment [7]. Also, the z-score in [8] is -3.82 (inactive); in experiment [9] it was -3.48 (inactive); in experiment [10], -2.98. In addition, the composite z-score in experiment [2] worked out at 1.29.
